In all, about 8,300 sequences were measured (“log2 fold change of degron read counts, EGFP-low vs EGFP+ sorted cells (limma voom), compound-induced degradation”: median about -1.1, highest 2% from about 3.2 on). Many of the other results were omitted from the sample, so the highest values are more common in it than they were.
T1: CRBN, Q96SW2
T1 chain: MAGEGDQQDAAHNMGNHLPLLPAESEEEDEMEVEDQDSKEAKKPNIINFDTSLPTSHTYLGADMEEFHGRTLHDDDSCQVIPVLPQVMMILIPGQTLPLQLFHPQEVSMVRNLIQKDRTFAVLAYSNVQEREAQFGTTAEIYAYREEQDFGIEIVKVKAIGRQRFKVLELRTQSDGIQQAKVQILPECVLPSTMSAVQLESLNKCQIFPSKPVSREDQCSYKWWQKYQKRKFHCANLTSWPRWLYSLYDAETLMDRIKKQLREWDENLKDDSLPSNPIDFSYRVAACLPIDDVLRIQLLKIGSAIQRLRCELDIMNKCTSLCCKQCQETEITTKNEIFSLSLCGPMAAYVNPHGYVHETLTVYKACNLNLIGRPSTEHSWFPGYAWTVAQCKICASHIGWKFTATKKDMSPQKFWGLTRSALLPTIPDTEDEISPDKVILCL

B1: 46F_47V_49E_50Q_52G_53A_54T_55F_67L_, Q9UKT9 (peptide)
chain: FVCEQCGATFTQKGNLLRHIKL
B2: 46F_47L_49N_50Q_52G_53A_54D_55F_67L_, Q9UKT9 (peptide)
chain: FLCNQCGADFTQKGNLLRHIKL
B3: 46F_47Y_49E_50I_52G_53H_54E_55F_67L_, Q9UKT9 (peptide)
chain: FYCEICGHEFTQKGNLLRHIKL
B4: 46F_47Y_49P_50Q_52G_53A_54F_55F_67L_, Q9UKT9 (peptide)
chain: FYCPQCGAFFTQKGNLLRHIKL
B5: 46F_47L_49E_50V_52G_53A_54S_55F_67L_, Q9UKT9 (peptide)
chain: FLCEVCGASFTQKGNLLRHIKL
B6: 46F_47F_49E_50V_52G_53A_54S_55F_67L_, Q9UKT9 (peptide)
chain: FFCEVCGASFTQKGNLLRHIKL
B7: 46F_47N_49E_50V_52G_53A_54S_55F_67L_, Q9UKT9 (peptide)
chain: FNCEVCGASFTQKGNLLRHIKL
B8: 46F_47I_49N_50I_52G_53A_54G_55F_67L_, Q9UKT9 (peptide)
chain: FICNICGAGFTQKGNLLRHIKL

Target: T1, CRBN, Q96SW2
Test: log2 fold change of degron read counts, EGFP-low vs EGFP+ sorted cells (limma voom), compound-induced degradation; higher = more compound-induced degradation of the degron-EGFP fusion; degrons are variants of IKZF1/3 zinc finger 2; compound dose not given here
Details: Jurkat, 18 h
[1] = compound: compound 19 (5-tert-butyl-thalidomide)
[2] = compound: compound 22 (5-morpholino-thalidomide)
[3] = compound: compound 33 (diphenyl IMiD analogue)
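Further: pooled lentiviral library of zinc finger degron-EGFP fusions in mCherry-positive Jurkat cells, FACS-sorted after compound exposure, with degron abundance counted by next-generation sequencing.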

Sequence | log2 fold change of degron read counts [1] | log2 fold change of degron read counts [2] | log2 fold change of degron read counts [3] | log2 fold change of degron read counts (compound: thalidomide)
B1 | -2.6 | -1.48 | 0.0752 | -0.452
B2 | -2.76 | -3.21 | -2.79 | -2.29
B3 | -2.18 | -2.9 | -1.81 | -2.55
B4 | 0.239 | 0.269 | 0.837 | -1.07
B5 | 1.64 | -0.285 | 1.43 | 1.45
B6 | 3.45 | 3.66 | 2.48 | 1.61
B7 | 3.22 | 1.38 | 0.489 | 0.435
B8 | -0.991 | 1.17 | 1.13 | 1.71

Reference: the supplement of paper PMC12645437, “Orthogonal IMiD-Degron Pairs Induce Selective Protein Degradation in Cells” (ACS Chemical Biology, 2025)
